According to PubChem BioAssay AID1903 (Southern Research Specialized Biocontainment Screening …, 2009):
“And” between values parts separate entries of the source, which are not always exact repeats. Identical values can stand only once. About 1,200 (0.39%) of roughly 310,000 compounds were called active. A selection follows. Measured potencies and affinities stand elsewhere. Values without a mark were called inactive. How the calls were made is not given here.

Target: Large T antigen (Simian virus 40) (UniProt P03070)
Test: TAg ATPase/helicase activity blockers – biochemical (AID 1903)
Conditions: SV40 large T antigen ATPase/helicase inhibition assay; at 20 µM; hits give high values

Sequence of Large T antigen (Simian virus 40) (P03070 whole entry, looked up): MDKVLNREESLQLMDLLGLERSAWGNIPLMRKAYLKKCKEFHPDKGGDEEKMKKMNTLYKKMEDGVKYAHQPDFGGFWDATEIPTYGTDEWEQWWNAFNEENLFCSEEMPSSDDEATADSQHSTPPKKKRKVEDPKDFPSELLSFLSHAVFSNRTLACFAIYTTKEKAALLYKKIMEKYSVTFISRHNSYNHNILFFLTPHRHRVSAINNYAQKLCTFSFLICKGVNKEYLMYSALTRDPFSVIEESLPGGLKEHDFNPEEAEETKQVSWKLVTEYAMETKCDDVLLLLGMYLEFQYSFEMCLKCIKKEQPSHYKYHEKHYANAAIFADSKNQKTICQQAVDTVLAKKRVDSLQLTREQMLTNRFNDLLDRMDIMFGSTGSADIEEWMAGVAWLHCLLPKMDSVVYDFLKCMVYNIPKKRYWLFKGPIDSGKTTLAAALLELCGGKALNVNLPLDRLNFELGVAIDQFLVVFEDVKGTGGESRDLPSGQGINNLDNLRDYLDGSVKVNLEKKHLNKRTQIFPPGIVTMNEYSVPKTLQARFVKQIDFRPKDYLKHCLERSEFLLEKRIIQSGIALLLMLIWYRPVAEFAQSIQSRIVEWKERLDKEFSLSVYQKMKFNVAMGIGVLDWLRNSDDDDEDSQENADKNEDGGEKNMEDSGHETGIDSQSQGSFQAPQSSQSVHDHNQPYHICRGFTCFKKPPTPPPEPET

Structure (SMILES) | inhibition
O=C(NCCc1ccco1)c1cc(COc2cccc(C(F)(F)F)c2)on1 | 29.7%
CCc1ccc(CN2CCC(n3nccc3NC(=O)Cc3ccccc3)CC2)o1 | 13.5%
Cc1ccc(N(CC(=O)N/N=C/c2cccc(Br)c2)S(C)(=O)=O)cc1 | 9.07%
CCOc1cc(/C=N\NC(=O)c2c(C)nc3ccccn23)ccc1O | 35%
CC(C)(C)c1cc(C(=O)N/N=C/c2ccccc2O)n(-c2ccccc2)n1 | 19.8%
CC(C)(C)c1cc(C(=O)N/N=C/c2ccc(F)cc2)n(-c2ccccc2)n1 | -0.35%
Cc1cc(C)n2nc(C(=O)N/N=C/c3ccc(Cl)cc3)nc2n1 | 6.6%
COc1cc(/C=N/NC(=O)c2cc3ccccc3[nH]2)ccc1O | 27.5%
Cc1ccc(/C=N/NC(=O)c2nc3nc(C)cc(C)n3n2)cc1 | 22.5%
COc1cc(/C=N/NC(=O)c2cccc(C(=O)N/N=C/c3ccc(O)c(OC)c3)n2)ccc1O | -2.1%
COc1ccc(OC)c(/C=N\NC(=O)c2c(C)nc3cc(C)ccn23)c1 | 11.2%
COc1ccc(S(=O)(=O)N2CCCC(C(=O)NCCC(C)C)C2)cc1 (configuration not stated) | 5.62%
Cc1cccc(NC(=O)c2cc(-c3cc(C)c(C)cc3O)n[nH]2)c1 | 4.66%
CCOC(=O)Cc1c(C)nc(SC)[nH]c1=O | 1.67%
Cc1nn(C)c(Oc2ccccc2)c1CCNC(=O)CCl | -0.24%
COc1cccc(OC)c1C(=O)Nc1ccc(S(=O)(=O)Nc2cc(C)nc(C)n2)cc1 | 20.7%
COc1ccc(N(CC(=O)NCc2ccncc2)S(=O)(=O)c2ccccc2[N+](=O)[O-])c(OC)c1 | 2.38%
COc1ccc(/C=N/NC(=O)c2ccc3nc[nH]c3c2)cc1OC | 3.44%
COc1cc(/C=N/NC(=O)c2ccc3nc[nH]c3c2)cc(OC)c1OC | 8.71%
COCCSc1nc2c(c(=O)[nH]c(=O)n2C)n1CCCc1ccccc1 | 3.03%
Cc1noc(C)c1COC(=O)c1cccnc1SCC(=O)Nc1ccc2c(c1)OCO2 | 2.06%
Cc1ccccc1Cn1cnc2c(NS(C)(=O)=O)c(C)c(C)cc21 | 0.14%
Cc1c(Cl)cccc1N=C(N)N=C(N)N | 13.8%

Structure (SMILES) | inhibition
NC(N)=N/N=C/c1c(Cl)cccc1Cl | 21.2% and 9.2%
COc1ccc(O)c(/C=N/N=C2/C(=O)Nc3ccccc32)c1 | 12.5%
Cc1ccsc1/C=N/N=C1\C(=O)Nc2ccccc21 | -4.81%
COc1cc(/C=N/N=C2/NC(=O)C(c3ccccc3)S2)ccc1O (configuration not stated) | 30.9%
COc1ccc(OC)c(N=C2C(=O)Nc3ccccc32)c1 | 4.71%
O=C1Nc2ccccc2/C1=N/N=C/c1cccc(O)c1 | 13.2%
COc1cc(/C=N/N=C(/C(=O)c2ccccc2)c2ccccc2)cc(OC)c1O | 15.6%
COC(=O)c1ccc(S(=O)(=O)N2C3CCC2CC(NC(=O)C2CC2)C3)cc1 (configuration not stated) | -2.31%
CCCCN(CCCC)CCCNC(=O)C12CN(Cc3ccccc3)CC1C(c1cccc([N+](=O)[O-])c1)=NO2 (configuration not stated) | 6.72%
Cc1cc(NCc2ccccc2)n2ncc(-c3ccccc3)c2n1 | 3.96%
CC(=O)OC[C@H]1O[C@@H](O/N=C/C[C@@H]2C=C[C@H](OC(C)=O)[C@@H](COC(C)=O)O2)[C@H](OC(C)=O)[C@@H](OC(C)=O)[C@@H]1OC(C)=O | 7.46%
Cc1cc(NC(=O)C(C)SCC(=O)Nc2ccc(SC(F)F)cc2)no1 (configuration not stated) | 15.7%
Cc1ccc(C(=O)Cc2cc3ccccc3oc2=O)c(C)c1 | 9.25%
Oc1ccc(-c2nc3ccccc3s2)c(O)c1 | 21%
O=S(=O)(O)c1cc(O)ccc1O | 25.8%
O=C(Cc1ccccc1)NCc1cccnc1 | 5.27%
CC(OC(=O)Cc1n[nH]c(=O)c2ccccc12)C(=O)Nc1cccc([N+](=O)[O-])c1 (configuration not stated) | 8.17%
COC(=O)c1cc(NS(=O)(=O)c2ccc(Cl)c(N3C(=O)c4ccc(C(=O)O)cc4C3=O)c2)cc(C(=O)OC)c1 | 11.3%
CCN1C(=O)C2(C(C(=O)c3cc4ccccc4o3)=C(O)C(=O)N2CCCN2CCOCC2)c2ccccc21 (configuration not stated) | 16.1%
CCN1C(=O)C2(C(C(=O)c3ccc(C)o3)=C(O)C(=O)N2CCCN(C)C)c2ccccc21 (configuration not stated) | 27.5%
CCC(=O)Nc1ccc(C(=O)NNC(=O)c2cccc(C)c2)cc1 | 5.14%
COc1cc(/C=C/c2ccc3cccc(O)c3n2)c(Br)cc1O | 0.04%
COc1cccc2c1-c1c(O)cccc1C2=O | 9.33%

Structure (SMILES) | inhibition
O=C(CSc1nnc(-c2cccnc2)n1-c1ccccc1)Nc1ccc2c(c1)OCO2 | 18.3%
N#Cc1ccsc1NC(=O)CN1C(=O)NC2(CCCC2)C1=O | 13.3%
CCCOc1ccc(N2C(=O)CC(NCC#N)C2=O)cc1 (configuration not stated) | 3.6%
Nc1c(-c2ccc(Cl)cc2)cnn1-c1cc(C(F)(F)F)cc(C(F)(F)F)c1 | 10.5%
Oc1ccccc1C1=Nc2ccccc2N=C(c2cccs2)C1 | 12.3%
O=C(O)C1CC(c2ccccc2)=Nc2ccccc2S1 (configuration not stated) | 19.3%
CCn1cc(S(=O)(=O)CC(=O)Nc2cc(C)ccc2C)c2ccccc21 | 3.58%
CC(=O)c1ccc(OCCCC(=O)NC2CCC(C)CC2)cc1 (configuration not stated) | 23.9%
Cc1cccc(-c2noc(CN(C)C(=O)COc3ccccc3)n2)c1 | 13.7%
Cc1nn(-c2ccccc2)c(C)c1C(=O)Nc1ccc(N2CCOCC2)cc1 | 26.7%
Cc1nn(-c2ccccc2)c(Cl)c1C(=O)Nc1ccc(N2CCOCC2)cc1 | 9.69%
C/C(CC(=O)Nc1ccc(N(C)C)cc1)=N\NC(=O)c1ccc(Cl)cc1 | 21.9%
C/C(CC(=O)NCc1ccco1)=N\NC(=O)c1ccc(Cl)cc1Cl | 5.88%
C/C(CC(=O)Nc1ccc2c(c1)OCCO2)=N\NC(=O)c1ccc([N+](=O)[O-])cc1Cl | 3.29%
C/C(CC(=O)Nc1ccc(N(C)C)cc1)=N\NC(=O)c1ccc([N+](=O)[O-])cc1 | 22.9%
Cc1nnsc1C(=O)N1CCCC(N2CCN(c3cccc(C(F)(F)F)c3)CC2)C1 (configuration not stated) | 12.9%
COCC(=O)Nc1ccc2c(c1)OCC(=O)N2Cc1ccccc1F | 20.2%
CC(=O)N1CCN(CC(=O)O)CC1 | 5.47%
Cn1c(N)c(C(=O)Nc2ccccc2)c(=O)[nH]c1=O | 5.18%
O=C(CCNC(=O)Cn1ccc2ccccc2c1=O)NCCCN1CCN(c2ccccc2F)CC1 | -2.74%
COc1ccc(OC)c(CCNC(=O)Cn2nc(C)c3c(C)n(-c4ccccc4)nc3c2=O)c1 | 2.47%
CCCNC(=O)Cn1sc2nc(C)cc(C)c2c1=O | 8.82%
Cn1c2ccccc2c2cnn(CC(=O)NCCCN3CCN(c4ccccc4F)CC3)c(=O)c21 | 9.9%

Structure (SMILES) | inhibition
Cc1c(Cl)cccc1NC(=O)Cn1cc(C(F)(F)F)cc(Cl)c1=O | 6.09%
Cc1ccc(NC(=O)Cn2sc3nc(C)cc(C)c3c2=O)c(Cl)c1 | 5.12%
O=C(c1cc([N+](=O)[O-])ccc1Cl)N1c2ccccc2Sc2ccccc21 | 3.02%
Cc1cc(C)cc(OCc2nnc(SCC(=O)NC3CC3)n2C)c1 | -1.01%
CCOC(=O)N1CCC(N2C(=O)c3ccc(C(=O)NCCOC)cc3C2=O)CC1 | 5.99%
COc1cccc(NC(=O)Nc2cc(C)ccc2OC)c1 | 2.17%
CCCc1cc(=O)oc2cc(C)cc(OCC(=O)NCC(O)c3ccccc3)c12 (configuration not stated) | 12.5%
Cc1ccc(N2CC(=O)N(NC(=O)Nc3ccc(Cl)c(Cl)c3)CC2=O)cc1 | 13.8%
O=C(CCC(=O)N1CCN(Cc2ccccc2)CC1)Nc1nnc(C2CCCCC2)s1 | 13.1%
CSCCC(NC(N)=O)C(=O)Nc1cccc(S(=O)(=O)N2CCOCC2)c1 (configuration not stated) | 2.59%
O=C(CCCOc1ccc(Br)cc1)NNC(=O)c1ccncc1 | 26.4%
CCc1ccc(NC(=O)c2cc(-c3ccco3)on2)cc1 | 6.38%
O=C(CSc1cn(Cc2ccccc2)c2ccccc12)NCc1ccc(F)cc1 | 6.13%
C=CCn1c(SCC(=O)NCCCC)nc2scc(-c3ccco3)c2c1=O | 32.9%
C=CCn1c(=S)[nH]c2scc(-c3cccs3)c2c1=O | 9.96%
C=CCn1c(=S)[nH]c2scc(-c3ccc(C)o3)c2c1=O | 7.5%
C=CCn1c(SCC(=O)N2CCOCC2)nc2scc(-c3ccco3)c2c1=O | 22.1%
COc1cc(/C=C/[N+](=O)[O-])ccc1OC(=O)/C=C/c1ccc(F)cc1 | 17.2%
CC(C)CCN(CCC(C)C)CC(O)Cn1c2ccccc2c(=O)c2ccccc21 (configuration not stated) | 8.16%
CC(=O)c1cccc(NC(=S)NC(=O)c2ccccc2C)c1 | -10%
CC(=O)OCCCCCCCCCCC[N+]1(C)CCCCC1 | 27.6%
COC(=O)CCCCCCCCCC[N+]1(C)CCCCC1 | -2.24%
COc1cc([N+](=O)[O-])ccc1NC(=O)Nc1cnccn1 | 13.4%
